# Experimental data published in the supplement of paper PMC6555819.
# Tested on: VDR:RXRa (NR concentration 270 nM, RXRa partner concentration 90 nM)
# Experiment: PBM binding z-score (relative to random genomic background probes); higher = stronger binding; sequences stand for … in GC…GCGATTGACAGCGTAGAATGAAGG
# Protocol: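 Protein-binding microarray (Agilent 4x180K custom design, double-stranded 60-nt probes: 5' GC cap, 34-nt variable region, 24-nt constant primer region; full probe sequence given). Purified or IVT nuclear receptor:RXRα heterodimers (3:1 NR:RXRα, mostly 270:90 nM) or homodimers were incubated for 1 h in PBS with 2% milk and no ligand, then detected with Alexa488 antibodies. Fluorescence from o1-orientation probes (~5 replicates averaged) was converted to z-scores against 500 random hg19 background probes. Variable regions are seed direct-repeat (DR0–DR5) sites, all their single-nucleotide variants and half-site ablations.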
row,Sequence,PBM binding z-score
1,GCTAGTTGGTCAGTAAAAGGTCACGCACCGGTCG,4.36
2,CGAACTAGGTCAGAACAAGACAGTGAAGGATGAT,0.215
3,CCAACTAGGTCACAGAGGTCAAAGTCCGTGCGTA,7.88
4,ATCTCTAGGTAACAAGTTCAGGGAAAGAGAGGAC,2.25
5,AGTCAAAGTTCAGGACGAGGTAACGTACAGCACG,2.88
6,ATCTCTAGGTAAAAAGTTCAGTGAAAGAGAGGAC,1.39
7,TCGAGTAGGTTACCAGTGGGGCATTCAGCTTTCT,0.134
8,CCTGCTAGGTCTTGGTCAGCTAATCTACAGTATG,-0.434
9,AGAGTGAGGTTAAGATCAGGGAAACAGAATACAT,1.62
10,CGAACCAGGTCAAGGACAGTGAATCTCCGCACGC,2.22
11,CGTCCAAGGTCAAGGTCAGTGAAAGAGACTCGAA,4.7
12,TCTTGTAGATCAACAGGAGGTTAAGAACGATCGA,0.419
13,CGTCCAAGGTCAGAGGGGTCAGTGAATGCCGAGT,7.48
14,TCTGTTAGTTGAAGGGCAACCGACGAGTCCGTTT,0.902
15,GCTAGCAGGCCATTTGAGTCACTCAATGACGGGC,-0.568
16,CGAACTAGGTCAGATCAGGACAGTGAAGGATGAT,1.12
17,AGTCAAAGTCCATCTAGGTAACGTAAGATATGCT,0.131
18,GATACAGGGTCAAGGCCGGAGTACGCGTATTGAT,4.38
19,ATTCAAAGTTCACTAGGTAACGTAAGATTCAGCT,3.43
20,CGTCAAAGTTCAACTAGGGTAACGTAAAGCACGC,5.28

row,Sequence,PBM binding z-score
1,CAAACTAGGTCAAGAAAGGTCAAAGTCGAATGAC,6.44
2,TCTTGTGGATCAAAGGTTAAGAAAGCCGAAGCCT,1.54
3,CCTAGTTGGTCAAGGTCACACAAGCTATAGGTAC,4.38
4,AGTCAAAGTTCATCTAGGTACCGTAAGATATGCT,4.98
5,CCTAGCAGGCCAGTGTCACTCAAGCATTTCGCTT,-0.398
6,TAGCCTAGGTCATGCGGGCCAGGATAGTGTCGGC,2.76
7,GATACAGGGTCAAGGCCAGATTACGCGTATTGAT,4.45
8,CGTCCAAGGTCCGAGAGGTCAGTGAATGCCGAGT,3.27
9,CGAACTAGGTCATTGACAGGACGGTGAATAGTAA,1.62
10,TCTAGCAGGCTAGAGGGTCACTCAAGAGGTACGG,1.38
11,GCTTACGGGTCAAAGGGTATAGCATGAATAGAAT,5.84
12,TCTCGGAGGACACGAACGGTCAGAGCTCGACATC,0.073
13,CCTCGGAGGACAACAGGAGGTCAGAGCAGCCAGA,1.94
14,CGAACTAGGTCAGCCAGGACAGTGAATACATTGA,3.1
15,TGTCAAAGTTCAAAGGTATCGTAAGTATCCACAC,4.75
16,GCGACTGGGGCAAAGCAGGTTACCGTAAGGTTGG,-0.0193
17,TAGCCTAGGTCATTCAGGTGCCAGTATAGAAAGC,3.1
18,AGTCAAAGTTCAGGACGAGGTAACTTAAAGCACG,3.1
19,CCTAGCAGGCCAATCAGGGTCACTCAAGGCTTGA,3.66
20,TCGACTAGGTTAGGGGCATTCAGAATGGCGTCGA,0.465
